Bioassay records from PubChem BioAssay.
CendR NRP1 mod – alters CendR peptide binding to human NRP-1 | O14786 | FAM-RPARPAR peptide binding to NRP-1, fluorescence polarization | inhibition, % at 25 µM | AID 602438 | 0.85% of 360,000 active;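 active = inhibition or corrected inhibition above about 18%, plus a signal ratio from 0.5 to 1.5, limit read from the data, passing the limit was not always enough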
PfM18AAP inh-1 – blocks P. falciparum M18 aspartyl aminopeptidase. inhibition, % at 7.35 µM. recombinant PfM18AAP, H-Glu-NHMec fluorogenic cleavage. 1.2% of 290,000 active;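 active = inhibition above the campaign mean inhibition over all tested compounds plus 3 SD, cut at about 28% in these data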;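 note: 0% = plate median of test compound wells and 100% = 2 mM ZnCl2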
ALR inh – human ALR oxidase inhibition via reduced H2O2; 3.8% of 290,000 active; inhibition, % (test concentration not listed); purified ALR, DTT oxidation, H2O2 HRP-luminol luminescence; AID 485317; P55789;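 active = mean replicate inhibition above about 79%, with every replicate also reaching it, limit read from the data; inconclusive = only one of the two criteria met; inactive = mean below limit and not every replicate reaching it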
CR mimetic SO – lowers age-related superoxide in aged yeast cells; S. cerevisiae aged cells, superoxide DHE fluorescence; hits give low values; superoxide response (% of plate mean), % at 10 µM; 0.18% of 330,000 active;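 active = superoxide response under a set limit, about three screen SD below normal, cut at about 65% in these data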;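 note: yeast aged for seven days with compound at 30 °C before DHE staining; 100% = average MFI of all compound-treated wells on the plate with controls excluded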
APOBEC3A inh – blocks human APOBEC3A ssDNA deamination | P31941 | recombinant A3A, FAM/TAMRA ssDNA deamination fluorescence | inhibition, % at 20 µM | 0.41% of 330,000 active;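 active = at least 40% inhibition at 20 µM here, with at most 30% in a related deaminase screen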;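 note: plate controls were A3A with DMSO for no effect and wells lacking A3A enzyme for full effect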
Target sequence (P31941 whole entry, looked up): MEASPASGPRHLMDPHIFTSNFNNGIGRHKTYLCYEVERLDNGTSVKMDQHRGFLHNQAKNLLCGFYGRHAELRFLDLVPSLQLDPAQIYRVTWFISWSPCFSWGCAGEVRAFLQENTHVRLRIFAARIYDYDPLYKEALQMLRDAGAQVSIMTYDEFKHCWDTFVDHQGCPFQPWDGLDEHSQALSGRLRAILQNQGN
A3G deaminase – inhibitors of human APOBEC3G DNA deaminase. recombinant A3G, ssDNA deamination FAM/TAMRA fluorescence. inhibition, % at 20 µM. 0.28% of 330,000 active. AID 493012;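 active = inhibition of at least 40% at 20 µM, with no more than 30% in the related APOBEC3A deaminase screen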;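 note: plate controls were DMSO wells with A3G for no effect and wells lacking A3G enzyme for full effect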
PfM18AAP inh-2 – confirmation of Plasmodium falciparum M18 aspartyl aminopeptidase inhibitors; recombinant PfM18AAP, H-Glu-NHMec fluorogenic cleavage; AID 2170; 28% of 2,400 active; shares compounds with PfM18AAP inh-1; inhibition, % at 7.35 µM;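 active = mean inhibition over replicate wells above the hit cutoff set for the earlier primary screen, cut at about 29% in these data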;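 note: 0% = median of test compound wells and 100% = 2 mM ZnCl2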
CTSL1 counter – Cathepsin L (human) inhibition, confirmation | shares compounds with PfM18AAP inh-1 | purified cathepsin L1, Z-Leu-Arg-MCA fluorescence | inhibition, % at 5.96 µM | 2,400 tested, under 10 active | AID 2178;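 active = average inhibition across replicates above the hit cutoff set in the earlier primary screen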;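 note: 0% = median of test compound wells and 100% = Z-Phe-Ala-diazomethylketone 1 µM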
Target sequence (P07711 whole entry, looked up): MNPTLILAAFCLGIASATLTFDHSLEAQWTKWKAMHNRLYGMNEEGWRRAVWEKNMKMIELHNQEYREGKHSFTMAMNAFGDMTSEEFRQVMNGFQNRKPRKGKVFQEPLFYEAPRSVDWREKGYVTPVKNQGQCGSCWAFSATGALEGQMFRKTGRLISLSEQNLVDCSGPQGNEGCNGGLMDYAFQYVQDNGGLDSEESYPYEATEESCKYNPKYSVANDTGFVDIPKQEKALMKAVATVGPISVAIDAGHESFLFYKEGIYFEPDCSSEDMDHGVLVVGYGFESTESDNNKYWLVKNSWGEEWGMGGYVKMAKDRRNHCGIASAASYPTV
* hit, by the source's call. Only some compounds are listed: those with a hit (about 5.2% of all), similar ones and a draw of the others.

Results for O=C(N/N=C/c1ccc(N2CCOCC2)s1)c1ccccc1Br ?
CendR NRP1 mod: -11; PfM18AAP inh-1: 41*; ALR inh: 4; CR mimetic SO: 96; APOBEC3A inh: -4; A3G deaminase: -6; PfM18AAP inh-2: -22; CTSL1 counter: 7

What do the screens show for `COc1cccc(N2CCN(c3ccc4nnc(CCC(=O)Nc5cccc(C(C)=O)c5)n4n3)CC2)c1`?
CendR NRP1 mod: 10; PfM18AAP inh-1: 8; ALR inh: -1; CR mimetic SO: 141; APOBEC3A inh: -3; A3G deaminase: -2

Results for Cc1snc(SCC(=O)c2ccc([N+](=O)[O-])cc2)c1C#N ?
CendR NRP1 mod: 9; PfM18AAP inh-1: 45*; APOBEC3A inh: -3; A3G deaminase: 50*; PfM18AAP inh-2: -22; CTSL1 counter: 6

What do the screens show for `Cc1ccc(C(=O)C(C)[n+]2cccc(C(N)=O)c2)cc1` (stereo not given)?
CendR NRP1 mod: 0; PfM18AAP inh-1: 2; ALR inh: -12; CR mimetic SO: 133; APOBEC3A inh: 0; A3G deaminase: -11

Results for Cc1c(C(=O)O)cccc1-n1c(C)cc(/C=N/Nc2ccc([N+](=O)[O-])cn2)c1C ?
CendR NRP1 mod: -65; PfM18AAP inh-1: 59*; CR mimetic SO: 93; APOBEC3A inh: 5; A3G deaminase: -3; PfM18AAP inh-2: -17; CTSL1 counter: 6

Results for CCC1CCCCN1CCCNC(=O)c1ccc2c(c1)NC(=O)CN2C (stereo not given) ?
CendR NRP1 mod: 12; PfM18AAP inh-1: 32*; ALR inh: -2; CR mimetic SO: 134; APOBEC3A inh: -3; A3G deaminase: -5; PfM18AAP inh-2: -13; CTSL1 counter: 5

What do the screens show for `C=CCN(C(=O)CNC(=O)c1ccco1)C(C(=O)NC1CCCCC1)c1cccnc1` (stereo not given)?
CendR NRP1 mod: 1; PfM18AAP inh-1: 2; ALR inh: -7; CR mimetic SO: 100; APOBEC3A inh: 0; A3G deaminase: -4

Results for O=C(N/N=C/c1ccc(-c2ccc([N+](=O)[O-])cc2)o1)[C@H]1C[C@@H]1c1ccccc1 ?
CendR NRP1 mod: -97; PfM18AAP inh-1: 32*; CR mimetic SO: 94; APOBEC3A inh: 0; A3G deaminase: -7; PfM18AAP inh-2: -37; CTSL1 counter: 3

What do the screens show for `COc1cc(/C=C2/C(=O)ON=C2C)cc(Cl)c1O`?
CendR NRP1 mod: -56; PfM18AAP inh-1: 32*; ALR inh: 91*; CR mimetic SO: 96; APOBEC3A inh: -4; A3G deaminase: -1; PfM18AAP inh-2: 11; CTSL1 counter: 0

What do the screens show for `COC(=O)c1c(N)sc(C(=O)NCCc2ccccc2)c1C`?
CendR NRP1 mod: 6; PfM18AAP inh-1: 40*; ALR inh: 44; CR mimetic SO: 106; APOBEC3A inh: -1; A3G deaminase: 1; PfM18AAP inh-2: -11; CTSL1 counter: -5

What do the screens show for `CSc1nc(-c2ccccc2)c2cc(Cl)ccc2n1`?
CendR NRP1 mod: 6; PfM18AAP inh-1: -1; ALR inh: 1; CR mimetic SO: 100; APOBEC3A inh: 0; A3G deaminase: 1

How did O=C(O)c1cccc(-c2ccc(/C=N/n3cnnc3)o2)c1 do in these assays?
CendR NRP1 mod: 3; PfM18AAP inh-1: 32*; ALR inh: -10; CR mimetic SO: 90; APOBEC3A inh: 2; A3G deaminase: 10; PfM18AAP inh-2: -12; CTSL1 counter: 7

Results for CCOC(=O)C1=CCN(S(=O)(=O)c2ccccc2F)C1c1cccc(F)c1 (stereo not given) ?
CendR NRP1 mod: 6

Results for CC12CCC(=O)N1C(C(=O)Nc1nc(-c3ccc(F)c(F)c3)cs1)CS2 (stereo not given) ?
CendR NRP1 mod: -6; ALR inh: -3; CR mimetic SO: 114; APOBEC3A inh: 1; A3G deaminase: -5

Results for Cc1ccc(S(=O)(=O)Nc2ccc(O)c(Sc3ncn[nH]3)c2)cc1 ?
CendR NRP1 mod: 14; PfM18AAP inh-1: 56*; ALR inh: 99*; CR mimetic SO: 120; APOBEC3A inh: -4; A3G deaminase: -8; PfM18AAP inh-2: 22; CTSL1 counter: -9

What do the screens show for `CCCOc1ccc(C2C(C(=O)/C=C/c3ccco3)=C(O)C(=O)N2CCN2CCOCC2)cc1OC` (stereo not given)?
CendR NRP1 mod: -45; PfM18AAP inh-1: 33*; ALR inh: 0; CR mimetic SO: 93; APOBEC3A inh: 27; A3G deaminase: 5; PfM18AAP inh-2: -38; CTSL1 counter: 1

What do the screens show for `COc1ccc(NC(=O)CN2CCN(c3c(C)cccc3C)CC2)cc1`?
CendR NRP1 mod: 6; PfM18AAP inh-1: 1; ALR inh: -12; CR mimetic SO: 104; APOBEC3A inh: 1; A3G deaminase: -2

How did Cc1ccsc1C=C1C(=O)c2ccccc2C1=O do in these assays?
CendR NRP1 mod: -2; PfM18AAP inh-1: 20; ALR inh: -4; CR mimetic SO: 108; APOBEC3A inh: 0; A3G deaminase: -1

What do the screens show for `CC(C)CNC1=CC(=O)CC(c2ccco2)C1` (stereo not given)?
CendR NRP1 mod: 12; PfM18AAP inh-1: 40*; ALR inh: -9; CR mimetic SO: 96; APOBEC3A inh: 7; A3G deaminase: 3; PfM18AAP inh-2: -16; CTSL1 counter: -5

Results for O=C(NCc1n[nH]c(=S)n1-c1cccc(C(F)(F)F)c1)c1ccco1 ?
CendR NRP1 mod: 3; PfM18AAP inh-1: 34*; ALR inh: 20; CR mimetic SO: 106; APOBEC3A inh: -2; A3G deaminase: 5; PfM18AAP inh-2: -10; CTSL1 counter: -5

What do the screens show for `CCOc1ccc(NC(=O)Cn2cncc2-c2ccc([N+](=O)[O-])cc2)cc1`?
CendR NRP1 mod: 2; PfM18AAP inh-1: 7; ALR inh: -3; CR mimetic SO: 94

How did O=C(O)CCC(=O)Nc1ccc(Cc2ccc(NC(=O)CCC(=O)O)c(O)c2)cc1O do in these assays?
CendR NRP1 mod: -13; PfM18AAP inh-1: 58*; ALR inh: 48; CR mimetic SO: 105; APOBEC3A inh: 1; A3G deaminase: -4; PfM18AAP inh-2: -6; CTSL1 counter: 0

How did COc1ccc(NC(=S)NNC(=S)Nc2cccc(C(F)(F)F)c2)cc1 do in these assays?
CendR NRP1 mod: 1; PfM18AAP inh-1: 42*; ALR inh: 14; CR mimetic SO: 81; APOBEC3A inh: -4; A3G deaminase: 0; PfM18AAP inh-2: -19; CTSL1 counter: 0

What do the screens show for `C=CCNCCCCOc1cccc(Br)c1`?
CendR NRP1 mod: 9; PfM18AAP inh-1: 6; ALR inh: -4; CR mimetic SO: 96; APOBEC3A inh: -1; A3G deaminase: -5

Results for CCOc1ncccc1C(=O)Nc1ccc(C)cn1 ?
CendR NRP1 mod: 13; PfM18AAP inh-1: -3; ALR inh: -5; CR mimetic SO: 100; APOBEC3A inh: 0; A3G deaminase: -8
